According to PubChem BioAssay (NCATS):
Results filed as inconclusive are left out. Activity calls are given as the source filed them. Calls follow the shape of the dose curve; as a rule, active = well fitted cell-killing curve with a large enough effect; inconclusive = small, poorly fitted or top-dose-only effect, or effect the other way; inactive = no such curve, though single readings can be large or run the other way.
Potency is read from the fitted curve at half-maximal effect.

Test: Quantitative High-Throughput drug screen in 47 multiple myeloma cell lines against the NCATS MIPE library collection: Delta47_JCRB cell viability assay (AID 1918925; also: nearly all actives have a fitted effect of over 45% in size)
Settings: Delta47 myeloma viability, CellTiter-Glo ATP, 48 h; series mostly up to 45.8 µM
How it was run: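 Steps: seed 500 cells per well; pin-transfer MIPE 4.0 library; incubate 48 h at 37C, 5% CO2, humidified; add CellTiter-Glo, 5 min room temperature; read luminescence.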
For `CCc1cccc(CC)c1NC(=O)N1Cc2[nH]nc(NC(=O)c3ccc(N4CCN(C)CC4)cc3)c2C1`, the Potency was 5.9 µM (active). In the case of `CCNC(=O)c1noc(-c2cc(C(C)C)c(O)cc2O)c1-c1ccc(CN2CCOCC2)cc1`, the Potency is reported as 0.0662 µM (active). For `Cc1cc(C(C)Nc2ccccc2)c2nc(N3CCOCC3)cc(=O)n2c1` (stereo not drawn), the Potency was 9.35 µM (active). With `NC1(C(=O)N[C@@H](CCO)c2ccc(Cl)cc2)CCN(c2ncnc3[nH]ccc23)CC1` the Potency was 0.0833 µM (active). With `CC(C)=CCCC(C)=CCCC(C)=CCCC(C)=CCCC(C)=CCCC(C)=CCCC(C)=CCCC(C)=CCCC(C)=CCO` the Potency was “inactive”. For `CC(=O)OCC(=O)[C@@]12OC(C)(C)O[C@H]1C[C@H]1[C@@H]3C[C@H](F)C4=CC(=O)C=C[C@]4(C)[C@@]3(F)[C@@H](O)C[C@@]12C`, the Potency was “inactive”. With `CCCCCOC(=O)Nc1nc(=O)n([C@@H]2O[C@H](C)[C@@H](O)C2O)cc1F` (stereo partly drawn) the Potency was “inactive”. For `Nc1[nH]nc2nnc(-c3c(-c4ccccc4)nn4ccccc34)cc12`, the Potency was 4.69 µM (active). With `CCOC(=O)[C@H](CCc1ccccc1)N[C@@H](C)C(=O)N1CCCC1C(=O)O` (stereo partly drawn) the Potency was “inactive”. In the case of `CCCCC(F)(F)[C@@]1(O)CC[C@H]2[C@H](CC(=O)[C@@H]2CCCCCCC(=O)O)O1`, the Potency is reported as “inactive”. For `CCN(CC)CCCCNc1nc2cc(Cl)c(Cl)cc2nc1-c1ccc(-c2cccs2)s1`, the Potency was 7.43 µM (active). For `COc1cc(CNC(=O)CCCCC=CC(C)C)ccc1O`, the Potency was “inactive”. For `Cc1cccc2c1CC[C@H](CN1CCC(c3c(Cl)cccc3Cl)CC1)C[C@@H]2O`, the Potency was 16.6 µM (active).
